Sequences and labels used below:
T1: YWHAH 2-246 14-3-3 (domain begin residue: 2, domain end residue: 246), Q04917
T1 chain: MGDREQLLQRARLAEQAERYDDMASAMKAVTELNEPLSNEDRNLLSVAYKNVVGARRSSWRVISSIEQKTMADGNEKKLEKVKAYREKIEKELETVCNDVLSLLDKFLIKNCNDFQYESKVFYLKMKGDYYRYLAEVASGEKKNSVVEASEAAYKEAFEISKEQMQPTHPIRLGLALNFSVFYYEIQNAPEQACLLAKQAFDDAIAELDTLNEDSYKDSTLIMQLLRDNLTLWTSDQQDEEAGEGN

T2: YWHAB 1-246 14-3-3 (domain begin residue: 1, domain end residue: 246), P31946
T2 chain: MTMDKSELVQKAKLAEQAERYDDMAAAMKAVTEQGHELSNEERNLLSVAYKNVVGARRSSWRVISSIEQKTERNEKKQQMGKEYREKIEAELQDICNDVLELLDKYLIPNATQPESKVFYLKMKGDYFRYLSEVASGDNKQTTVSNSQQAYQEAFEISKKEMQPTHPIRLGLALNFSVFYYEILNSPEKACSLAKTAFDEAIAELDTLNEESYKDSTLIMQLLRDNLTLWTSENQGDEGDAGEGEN

T3: YWHAZ 1-245 14-3-3 (domain begin residue: 1, domain end residue: 245), P63104
T3 chain: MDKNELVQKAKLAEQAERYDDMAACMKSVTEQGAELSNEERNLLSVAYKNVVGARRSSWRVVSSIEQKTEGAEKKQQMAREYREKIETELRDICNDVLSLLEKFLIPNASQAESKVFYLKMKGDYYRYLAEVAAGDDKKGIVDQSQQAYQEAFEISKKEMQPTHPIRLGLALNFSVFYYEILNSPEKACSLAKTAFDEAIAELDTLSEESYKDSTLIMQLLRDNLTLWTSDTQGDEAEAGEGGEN

T4: WDR74 1-387 WD40 (domain begin residue: 1, domain end residue: 387), Q6RFH5
T4 chain: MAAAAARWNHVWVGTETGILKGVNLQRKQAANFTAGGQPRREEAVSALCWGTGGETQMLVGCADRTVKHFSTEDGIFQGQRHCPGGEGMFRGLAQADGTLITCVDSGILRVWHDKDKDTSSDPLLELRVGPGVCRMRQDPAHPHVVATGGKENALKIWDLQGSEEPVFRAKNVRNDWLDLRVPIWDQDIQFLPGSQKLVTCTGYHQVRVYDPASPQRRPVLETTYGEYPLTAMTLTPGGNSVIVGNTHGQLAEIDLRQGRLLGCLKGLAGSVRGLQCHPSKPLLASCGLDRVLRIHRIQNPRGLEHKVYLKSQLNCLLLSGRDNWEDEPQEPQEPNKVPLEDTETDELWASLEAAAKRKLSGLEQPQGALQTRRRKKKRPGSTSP

T5: YWHAE 1-255 14-3-3 (domain begin residue: 1, domain end residue: 255), P62258
T5 chain: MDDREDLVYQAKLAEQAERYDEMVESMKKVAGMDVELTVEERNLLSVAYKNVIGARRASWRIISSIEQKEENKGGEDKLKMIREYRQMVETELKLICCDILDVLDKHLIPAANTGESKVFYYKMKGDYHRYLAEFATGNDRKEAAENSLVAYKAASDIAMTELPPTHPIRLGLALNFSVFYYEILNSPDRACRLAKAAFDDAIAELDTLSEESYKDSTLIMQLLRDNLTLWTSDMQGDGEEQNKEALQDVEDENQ

T6: YWHAG 1-247 14-3-3 (domain begin residue: 1, domain end residue: 247), P61981
T6 chain: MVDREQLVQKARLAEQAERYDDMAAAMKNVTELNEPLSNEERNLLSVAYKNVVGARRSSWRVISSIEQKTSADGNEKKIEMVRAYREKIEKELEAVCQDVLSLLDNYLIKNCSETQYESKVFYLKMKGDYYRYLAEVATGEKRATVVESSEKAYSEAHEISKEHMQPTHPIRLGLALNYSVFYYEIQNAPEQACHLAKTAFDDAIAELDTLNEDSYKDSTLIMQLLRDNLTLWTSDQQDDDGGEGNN

T7: ZGPAT 120-268 zf-CCCH+TUDOR (domain begin residue: 120, domain end residue: 268), Q8N5A5
T7 chain: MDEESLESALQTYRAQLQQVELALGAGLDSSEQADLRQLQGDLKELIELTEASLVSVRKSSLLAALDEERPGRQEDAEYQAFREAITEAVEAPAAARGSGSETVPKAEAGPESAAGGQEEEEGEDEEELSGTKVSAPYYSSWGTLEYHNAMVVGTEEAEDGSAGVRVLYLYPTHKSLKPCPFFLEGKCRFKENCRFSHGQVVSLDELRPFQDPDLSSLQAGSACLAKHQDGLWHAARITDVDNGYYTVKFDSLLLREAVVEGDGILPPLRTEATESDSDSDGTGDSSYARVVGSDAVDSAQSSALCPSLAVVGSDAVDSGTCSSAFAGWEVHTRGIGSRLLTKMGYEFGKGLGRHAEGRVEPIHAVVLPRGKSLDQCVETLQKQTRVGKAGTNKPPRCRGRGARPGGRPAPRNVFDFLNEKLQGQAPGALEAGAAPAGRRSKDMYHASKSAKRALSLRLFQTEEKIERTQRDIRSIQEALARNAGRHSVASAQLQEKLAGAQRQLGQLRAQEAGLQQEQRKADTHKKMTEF

B1: unnamed (peptide)
chain: SLEWLDLAQWTDPHQR
B2: unnamed (peptide)
chain: VEYLDLANFDPMAGKW
B3: unnamed (peptide)
chain: GDVSNLSEAMELWRSW
B4: unnamed (peptide)
chain: QNIEFVWWHKEWLENQ
B5: unnamed (peptide)
chain: PALSDVWDSIPLEFAW
B6: unnamed (peptide)
chain: GLHQLDWLDLADIYPK
B7: unnamed (peptide)
chain: YMQNLDTQWMLWLQGP
B8: unnamed (peptide)
chain: DFMSDMFLQQLDTVGL
B9: unnamed (peptide)
chain: VVFSDYWVDWHVEYMG
B10: unnamed (peptide)
chain: HQQGDDWVIAEIPPFR
B11: unnamed (peptide)
chain: DMWSQWEEWNAVMPWE
B12: unnamed (peptide)
chain: EHPHYWTPWHVDYMLR
B13: unnamed (peptide)
chain: HKMEPWYTDWHADFLM
B14: unnamed (peptide)
chain: DWFSSIIEAERQPVAD
B15: unnamed (peptide)
chain: WHWPELQDLMSIGMDE
B16: unnamed (peptide)
chain: WEAIWDDMLTVQMPMA
B17: unnamed (peptide)
chain: VKSYYTTWHVQWLMDW
B18: unnamed (peptide)
chain: RPAWMDSATWLMIQEW
B19: unnamed (peptide)
chain: EPHMLYDMWREWVTAD
B20: unnamed (peptide)
chain: FDSYWEAAFDQLQMAE
B21: unnamed (peptide)
chain: PSPQPWWTDWHAEWVN
B22: unnamed (peptide)
chain: EWSVWDHVPRDWQTVG
B23: unnamed (peptide)
chain: PQSLQEAMVVWQTWSG
B24: unnamed (peptide)
chain: LEWLDLAQWHGGENSR
B25: unnamed (peptide)
chain: MPEYWVDWHMEYVQEM
B26: unnamed (peptide)
chain: HPPWWEPWHVEFLLQD
B27: unnamed (peptide)
chain: VWPMPQTWAEWQDLLA
B28: unnamed (peptide)
chain: MDWLDLAGQESLFPLW
B29: unnamed (peptide)
chain: DMWAMWHEWVEQEPQD

The first test addresses T1, YWHAH 2-246 14-3-3 (domain begin …. Description: phage ELISA signal ratio (GST-PRM binding over GST background); higher = stronger binding of peptide-phage to the PRM. In a few lines: (§1)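 Approximately 48 individual clones from selection rounds 4 and 5 were tested by phage ELISA, and those scoring positive were sequenced. They came from five rounds of selecting an M13 phage library of randomized, cysteine-free, glycine-flanked hexadecapeptides on the gene-8 major coat protein against human peptide recognition domains fused to the C-terminus of glutathione S-transferase (GST) in 96-well plates. Each figure in the table is the ELISA signal on the GST-domain fusion relative to the signal on GST alone.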
For orientation: An ELISA detects its analyte on a solid surface through an enzyme-linked reagent.
As for B1, the “phage ELISA signal ratio” value turned out to be 19.8.
For the molecule B2, the “phage ELISA signal ratio” value worked out at 26.2.
In the case of B3, the “phage ELISA signal ratio” value is 17.6.
As to B6, the “phage ELISA signal ratio” value was 18.7.
Same read-out and setting: the result for B24 reads 21.
In the case of B28, the “phage ELISA signal ratio” value was determined as 17.1.

In the next test the target is T2, YWHAB 1-246 14-3-3 (domain begin …. The description is as above. In a few lines: as §1
For B4, the “phage ELISA signal ratio” value is 15.1.
B9: the “phage ELISA signal ratio” value came to 11.9.
Consider B13, for which the “phage ELISA signal ratio” value stood at 9.61.
On to B18, for which the “phage ELISA signal ratio” value was 22.
Regarding B26, the “phage ELISA signal ratio” value came to 22.7.
B27: the “phage ELISA signal ratio” value is 17.7.

In the next test the target is T3, YWHAZ 1-245 14-3-3 (domain begin …. The description is as above. In a few lines:
as §1
As to B4, the “phage ELISA signal ratio” value was determined as 6.38.
Regarding B12, the “phage ELISA signal ratio” value was 4.41.
Same read-out and setting: in the case of B17 it was 6.31.
For B25, the “phage ELISA signal ratio” value worked out at 28.1.

Another test deals with T4, WDR74 1-387 WD40 (domain begin residue: …. The test is described as above. In a few lines:
as §1
B5: the “phage ELISA signal ratio” value was determined as 6.43.
On to B8, for which the “phage ELISA signal ratio” value was found to be 7.8.
For B11, the “phage ELISA signal ratio” value was found to be 9.73.
B14: the “phage ELISA signal ratio” value was found to be 5.4.
Same read-out and setting: in the case of B15 it was 2.99; in that of B16, 5.
Regarding B20, the “phage ELISA signal ratio” value came out at 7.17.
On to B29, for which the “phage ELISA signal ratio” value came to 2.88.

The next test addresses T5, YWHAE 1-255 14-3-3 (domain begin …. Described as above. In a few lines:
as §1
For B7, the “phage ELISA signal ratio” value amounted to 9.78.
For the molecule B22, the “phage ELISA signal ratio” value came to 17.7.

Another test has as its target T6, YWHAG 1-247 14-3-3 (domain begin …. Described as above. In a few lines: as §1
On to B10, for which the “phage ELISA signal ratio” value is 19.8.
On the same count and under the same terms, the result for B21 reads 16.1.
Regarding B23, the “phage ELISA signal ratio” value was 21.6.

A further test concerns the target T7, ZGPAT 120-268 zf-CCCH+TUDOR (domain …. Described as above. In a few lines:
as §1
On to B19, for which the “phage ELISA signal ratio” value came to 3.14.

The record behind these values is the supplement of paper PMC7724964.
